Data taken from PubChem BioAssay (NCATS).
Records with an inconclusive call do not appear. Entries that show only a call come without a potency. Active and inactive are the calls of the source. The call rests on the fitted dose curve; in most records, active means well fitted curve in the direction sought with a large enough effect; inconclusive means small, poorly fitted or top-dose-only effect, or another doubt; inactive means no such curve, though single readings can be large; an effect the other way counts as inactive or inconclusive.

Columns and labels:
[1] = qHTS assay for measurement of the activity of small molecule inhibitors on Zika virus induced Caspase-3 activity in human iPSC derived neural progenitor cells (hNPCs) (AID 1224857); further: nearly all actives have a fitted effect of over 65% in size
Summary of the method: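 hNPCs seeded 350 cells/well, cultured 16–20 h; compounds added 1 h before ZIKV (2 FFU/cell), 37 C 6 h. Caspase-Glo 3/7 luminescence after 30 min RT; % inhibition from induction scaled to uninfected (0%) and infected (100%) wells.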

[2] = qHTS assay for measurement of the activity of small molecule inhibitors on Zika virus induced Caspase-3 activity in human astrocytoma cells (AID 1224859)
Summary of the method: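 Luminescence read-out (Caspase-Glo 3/7, 30 min RT) of caspase activity in SNB-19 cells infected 6 h with ZIKV, 2 FFU/cell, after 1 h compound pretreatment; % inhibition from induction normalised to uninfected (0%) and infected (100%) wells.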

[3] = P-glycoprotein substrates identified in KB-8-5-11 adenocarcinoma cell line, qHTS therapeutic library screen (AID 1346987); further: nearly all actives have a fitted effect of over 65% in size; further: potency means the concentration at half of the fitted maximal effect
Summary of the method: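 Steps: plate 500 KB-8-5-11 cells/well in DMEM + 10% FCS (colchicine removed); pin compounds in dose-response; incubate 72 h, 37 degree C, 5% CO2; add CellTiter-Glo, 5 min; read luminescence.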

[4] = NS1 protein of Zika virus - qHTS assay to identify small molecule inhibitors in human HEK 293 cells (AID 1347053); further: series mostly up to about 46 µM; nearly all actives have a fitted effect of over 55% in size
Summary of the method: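 Following 20 h seeding, HEK 293 cells took compound, then 1 h later ZIKV MR766 (MOI = 0.5). Incubation ran 24 h at 37 C before TR-FRET detection of NS1; a drop in signal indicates inhibition.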

[5] = qHTS of pediatric cancer cell lines to identify multiple opportunities for drug repurposing: Primary screen for TC32 cells (AID 1347089); further: nearly all actives have a fitted effect of over 60% in size; further: potency means the concentration at half of the fitted maximal effect
Summary of the method: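 Measured quantity: luminescence from CellTiter-Glo, reflecting metabolically active TC32 cells following 48 h of compound. Curves came straight from multi-point titrations, with 8 or 11 points in primary and 11 in confirmatory screening.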

[6] = qHTS of pediatric cancer cell lines to identify multiple opportunities for drug repurposing: Primary screen for DAOY cells (AID 1347090); further: nearly all actives have a fitted effect of over 55% in size; further: potency means the concentration at half of the fitted maximal effect
Summary of the method: (§1)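 Cell viability, CellTiter-Glo luminescence; 500-1,000 cells/well, 8- or 11-point titration, 48 h compound exposure at 37 degrees C, 5% CO2. Controls: DMSO neutral, bortezomib 2.3 µM final as positive.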

[7] = qHTS of pediatric cancer cell lines to identify multiple opportunities for drug repurposing: Primary screen for SJ-GBM2 cells (AID 1347091); further: potency means the concentration at half of the fitted maximal effect
Summary of the method: as §1

[8] = qHTS of pediatric cancer cell lines to identify multiple opportunities for drug repurposing: Primary screen for A673 cells (AID 1347092); further: nearly all actives have a fitted effect of over 45% in size; further: potency means the concentration at half of the fitted maximal effect
Summary of the method: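 Cells are plated, rested 5 h, dosed by pintool, incubated 48 h, then lysed with CellTiter-Glo and read by luminescence. DMSO is the neutral control; bortezomib at 2.3 uM final is the positive control.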

[9] = qHTS of pediatric cancer cell lines to identify multiple opportunities for drug repurposing: Primary screen for BT-37 cells (AID 1347094); further: potency means the concentration at half of the fitted maximal effect
Summary of the method: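 Plated cells (500-1,000 per well, growth media) were allowed to settle for 5 hours, treated with compound dilutions for 48 hours, then lysed with CellTiter-Glo for 15 min at room temperature before luminescence reading.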

[10] = qHTS of pediatric cancer cell lines to identify multiple opportunities for drug repurposing: Primary screen for SK-N-MC cells (AID 1347093); further: potency means the concentration at half of the fitted maximal effect
Summary of the method: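 Metabolically active cells were quantified by ATP-dependent luminescence (CellTiter-Glo, 15 min at room temperature) following 48 h treatment. Cells had been plated at 500-1,000 per well and settled for 5 h beforehand.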

Compound	Potency [1]	outcome [2]	Potency [3]	Potency [4]	Potency [5]	Potency [6]	Potency [7]	Potency [8]	Potency [9]	Potency [10]
CC(=O)OCC(=O)[C@@]1(O)[C@H](OC(C)=O)C[C@H]2[C@@H]3CCC4=CC(=O)C=C[C@]4(C)[C@@]3(F)[C@@H](O)C[C@@]21C	inactive	inactive	inactive	inactive	inactive	inactive	inactive	inactive	inactive	–
CC(C)=CCC/C(C)=C/CC/C(C)=C/CCC(=O)OC/C=C(\C)CCC=C(C)C	inactive	inactive	inactive	inactive	inactive	inactive	inactive	inactive	inactive	inactive
CC1CC(=O)NN=C1c1ccc(NCC(C)(C)NCC(O)COc2cc(Cl)ccc2C#N)cc1 (stereo not drawn)	inactive	inactive	inactive	inactive	inactive	inactive	inactive	inactive	inactive	inactive
C[C@H](CN1CCCC1)C(=O)c1ccc(C(F)(F)F)cc1	inactive	inactive	inactive	inactive	inactive	inactive	inactive	inactive	inactive	inactive
Cc1cccc(C)c1NC(=O)c1cc(S(N)(=O)=O)c(Cl)cc1O	inactive	inactive	inactive	inactive	inactive	inactive	inactive	inactive	inactive	inactive
O=C(OCC1(COC(=O)c2cccnc2)CCCC(COC(=O)c2cccnc2)(COC(=O)c2cccnc2)C1O)c1cccnc1	inactive	inactive	inactive	inactive	inactive	inactive	inactive	inactive	inactive	–
CC(C)(C)C(=O)OCOC(=O)C1N2C(=O)CC2S(=O)(=O)C1(C)C (stereo not drawn)	inactive	inactive	inactive	inactive	inactive	inactive	inactive	inactive	inactive	inactive
CCNC(=O)NCCCOc1cccc(CN2CCCCC2)c1	inactive	inactive	inactive	inactive	inactive	inactive	inactive	inactive	inactive	inactive
O=C(O)CNC(=O)CNC(=O)CNC(=O)CSC(=O)c1ccccc1	inactive	inactive	inactive	inactive	inactive	inactive	inactive	inactive	inactive	inactive
CCOC(=O)Cn1cccc1-c1nc(-c2ccc(OC)cc2)c(-c2ccc(OC)cc2)s1	inactive	inactive	inactive	inactive	inactive	inactive	inactive	inactive	inactive	inactive
O=C(Oc1ccccc1)c1ccccc1O	inactive	inactive	inactive	inactive	inactive	inactive	inactive	inactive	inactive	inactive
NCC(=O)O	inactive	inactive	inactive	inactive	inactive	inactive	inactive	inactive	inactive	–
CC(CCc1ccc2c(c1)OCO2)NN (stereo not drawn)	inactive	inactive	inactive	inactive	inactive	inactive	inactive	inactive	inactive	inactive
Cc1cc2nc3ccc(=[N+](C)C)cc-3sc2cc1N	inactive	inactive	6.51 µM (active)	inactive	2.97 µM (active)	13.3 µM (active)	21.1 µM (active)	10.6 µM (active)	17.4 µM (active)	1.33 µM (active)
CCCCCC[C@@H](CCC)C(=O)O	inactive	inactive	inactive	inactive	inactive	inactive	inactive	inactive	inactive	inactive
O=C(Oc1ccccc1)c1cccc(C(=O)Oc2ccccc2)c1	inactive	inactive	inactive	inactive	inactive	inactive	inactive	inactive	inactive	inactive
O=C(O)[C@@H](O)[C@H](O)[C@H](O)[C@@H](O)C(=O)O	inactive	inactive	inactive	inactive	inactive	inactive	inactive	inactive	inactive	inactive
Nc1c(NC/C=C\COc2cc(CN3CCCCC3)ccn2)c(=O)c1=O	inactive	inactive	inactive	inactive	inactive	inactive	inactive	inactive	inactive	inactive
CSc1ccc(/C=C2/C(C)=C(CC(=O)O)c3cc(F)ccc32)cc1	inactive	inactive	inactive	inactive	inactive	inactive	inactive	inactive	inactive	–
CO/N=C(/C(=O)N[C@@H]1C(=O)N2C(C(=O)OCOC(=O)C(C)(C)C)=C(C)CS[C@H]12)c1csc(N)n1	inactive	inactive	inactive	inactive	inactive	inactive	inactive	inactive	inactive	26.6 µM (active)
CC(C)(C)c1nnc(NS(=O)(=O)c2ccccc2)s1	inactive	inactive	inactive	inactive	inactive	inactive	inactive	inactive	inactive	inactive
C[C@]12CCC(=O)C=C1CC[C@@H]1[C@@H]2[C@@H](O)C[C@@]2(C)[C@H]1CC[C@]2(O)C(=O)COC(=O)CCC(=O)O	inactive	inactive	inactive	inactive	inactive	inactive	inactive	inactive	inactive	inactive
Cn1cc(S(C)=O)c(=O)c2ccc(F)cc21 (stereo not drawn)	inactive	inactive	inactive	inactive	inactive	inactive	inactive	inactive	inactive	inactive
CCC(C(=O)NC(=O)NC(C)=O)c1ccccc1 (stereo not drawn)	inactive	inactive	inactive	inactive	inactive	inactive	inactive	inactive	inactive	inactive

Compound	Potency [1]	outcome [2]	Potency [3]	Potency [4]	Potency [5]	Potency [6]	Potency [7]	Potency [8]	Potency [9]	Potency [10]
OC[C@]1(O)OC[C@@H](O)[C@H](O)[C@@H]1O	inactive	inactive	inactive	inactive	inactive	inactive	inactive	inactive	inactive	inactive
CCOC(=O)OCC/C(SC(=O)OCC)=C(\C)N(C=O)Cc1cnc(C)nc1N	inactive	inactive	inactive	inactive	inactive	inactive	inactive	inactive	inactive	inactive
Cc1nc([N+](=O)[O-])cn1-c1ccc([N+](=O)[O-])cc1	inactive	inactive	inactive	inactive	inactive	inactive	–	inactive	inactive	inactive
N[C@@H](Cc1cc(I)c(O)c(I)c1)C(=O)O	inactive	inactive	inactive	inactive	inactive	inactive	inactive	inactive	inactive	–
O=C(CCCCC(=O)Nc1c(I)cc(I)c(C(=O)O)c1I)Nc1c(I)cc(I)c(C(=O)O)c1I	inactive	inactive	inactive	inactive	inactive	–	inactive	–	inactive	inactive
O=C(O)CCC(=O)OC[C@@H](NC(=O)C(Cl)Cl)[C@H](O)c1ccc([N+](=O)[O-])cc1	inactive	inactive	inactive	inactive	–	inactive	inactive	inactive	inactive	inactive
CC(=O)OC/C=C(C)/C=C/C=C(C)/C=C/C1=C(C)CCCC1(C)C	inactive	inactive	inactive	inactive	inactive	inactive	inactive	–	inactive	–
C[N+](C)(CCOc1ccccc1)Cc1cccs1	inactive	inactive	inactive	inactive	inactive	inactive	inactive	–	inactive	inactive
Oc1ccc(CCNCCCCCCNCCc2ccccc2)cc1O	inactive	inactive	inactive	inactive	–	inactive	–	–	inactive	23.7 µM (active)
Nc1ccc(O)cc1	inactive	inactive	inactive	inactive	inactive	inactive	inactive	–	inactive	–
CCCCC/C=C\C/C=C\CCCCCCCC(=O)NC(C)c1ccccc1 (stereo not drawn)	inactive	inactive	inactive	inactive	inactive	inactive	inactive	–	–	18.8 µM (active)
C[N+]1(C)CCC(OC(=O)C(O)(c2ccccc2)C2CCCC2)C1 (stereo not drawn)	inactive	inactive	inactive	inactive	inactive	–	inactive	inactive	inactive	inactive
O=C(Nc1ccc(S(=O)(=O)N2CCOCC2)cc1)c1cc(Cl)ccc1NS(=O)(=O)c1ccc(Cl)s1	inactive	inactive	inactive	inactive	inactive	inactive	–	inactive	inactive	18.8 µM (active)
CCc1cc(S(=O)(=O)O)c2cc(C(C)C)cccc1-2	inactive	inactive	inactive	inactive	inactive	inactive	inactive	inactive	inactive	–
CC(=O)CC/C=C(\C)CC/C=C(\C)CC/C=C(\C)CCC=C(C)C	inactive	inactive	inactive	inactive	inactive	inactive	inactive	–	inactive	inactive
C[C@@]12CCC[C@H]1[C@@H]1CC[C@H]3C[C@@H](O)CC[C@]3(C)[C@H]1CC2	inactive	inactive	inactive	inactive	inactive	inactive	inactive	–	inactive	inactive
COc1ccccc1OCC1CNC(=O)O1 (stereo not drawn)	inactive	inactive	inactive	inactive	inactive	inactive	–	inactive	inactive	inactive
O=C(NO)c1ccccc1	inactive	inactive	inactive	inactive	–	inactive	–	–	–	–
Cc1ccc(O)cc1	inactive	inactive	inactive	inactive	inactive	–	inactive	inactive	inactive	–
CN1C(=O)CC(C)(c2ccccc2)C1=O (stereo not drawn)	inactive	inactive	inactive	inactive	inactive	inactive	inactive	–	inactive	–
CC(C)C[C@H](NC(=O)CNC(=O)[C@H](Cc1ccc(O)cc1)NC(=O)[C@H](CO)NC(=O)[C@H](Cc1c[nH]c2ccccc12)NC(=O)[C@H](Cc1cnc[nH]1)NC(=O)[C@@H]1CCC(=O)N1)C(=O)N[C@@H](CCCN=C(N)N)C(=O)N1CCC[C@H]1C(=O)NCC(N)=O (stereo in doubt)	inactive	inactive	inactive	inactive	inactive	inactive	inactive	inactive	inactive	–
O=P(O)(O)OCC(O)CO (stereo not drawn)	inactive	inactive	inactive	inactive	–	inactive	inactive	inactive	inactive	inactive
O=C(O)[C@H](O)[C@@H](O)[C@H](O[C@@H]1O[C@H](CO)[C@H](O)[C@H](O)[C@H]1O)[C@H](O)CO	inactive	inactive	inactive	inactive	inactive	inactive	–	inactive	inactive	inactive
